From PubChem BioAssay
Rows were chosen to be rich in hits. Some 12% of all compounds tested hit in one or more screens of this group.
AMA1-RON2 inh = inhibitors of Plasmodium falciparum AMA1-RON2 interaction; AlphaScreen AMA1-biotinylated RON2 peptide binding; 0.2% of 360,000 active; Potency, µM (top dose mostly 58.2 µM), hits mostly inhibitors; further: nearly all actives have a fitted effect of over 45% in size
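AMA1 (3D7) with his tag at 25 nM final met compounds first, then biotinylated RON2 peptide at 25 nM; detection used donor plus acceptor beads, 10 µg/mL apiece, read by AlphaScreen after 30 min at room temperature.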
Pf growth 48h = P. falciparum growth inhibition at 48 hours (one generation) | P. falciparum luciferase growth in erythrocytes, 48 h | Potency, µM (titrated, usually from 28.7 µM), usual class: inhibitors | 5.9% of 310,000 active | AID 504832
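Luciferase-expressing parasites in RBCs, 2% Hct / 0.1% parasitemia final; RPMI 1640 + 0.5% Albumax; 37 C, 5% CO2, one generation; luminescence read-out, lower signal = inhibition.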
Pf growth 96h = P. falciparum growth inhibition at 96 hour, primary screen for plastid delayed-death inhibitors; P. falciparum luciferase reporter growth, 96 h; Potency, µM (highest dose often 28.7 µM), usual class: inhibitors; 6.9% of 320,000 active; AID 504834
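Compounds incubated with erythrocytes infected by luciferase-expressing P. falciparum (2% hematocrit, 0.05% parasitemia final) for 96 hours, 37 C in 5% CO2. Growth inhibition scored as decreased luciferase luminescence.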
SARS PLP yeast = blocks SARS-CoV papain-like protease in a yeast assay | S. cerevisiae expressing SARS-CoV PLpro, growth rescue | Potency, µM (top dose mostly 32.9 µM), hits mostly activators | 0.19% of 330,000 active | AID 485353; calls by dose curve; further: nearly all actives have a fitted effect of over 55% in size
HCV inhibitor = blocks hepatitis C virus | Huh7.5.1 HCVcc-Cre infection, luciferase reporter, 44 h | 3.4% of 340,000 active | Potency, µM (series often up to 41.8 µM), usual class: inhibitors
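Infectious HCV cell culture screen: compound-treated cells (1,000/well, pre-plated 4 h) are infected with HCVcc-Cre at roughly 0.5 moi and grown 44 h. Infection is quantified by luciferase signal after 15 min substrate incubation at room temperature.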
NS1 inh = inhibitors of influenza NS1 protein function; 0.4% of 270,000 active; Potency, µM (doses to about 46.1 µM); calls by dose curve; further: actives are rising curves; nearly all actives have a fitted effect of over 50% in size
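In this qHTS, NS1 from influenza A is expressed in budding yeast, where it slows growth. Cells are switched from glucose to 2% galactose medium (pH 6.0, -URA), treated with compound, and growth recovery is read at OD600.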
Hits are given with their value; [ ] = dose if it differs, or a comment. Unless noted, the call rests on the fitted dose curve; in most records, active means well fitted curve in the direction sought with a large enough effect; inconclusive means small, poorly fitted or top-dose-only effect, or another doubt; inactive means no such curve, though single readings can be large; an effect the other way counts as inactive or inconclusive.

How did Cc1ccccc1-n1c(C)nnc1SCC(=O)N1CCc2ccccc2C1 do in these assays?
AMA1-RON2 inh: inactive; Pf growth 48h: inactive; Pf growth 96h: inconclusive; SARS PLP yeast: inactive; HCV inhibitor: inactive; NS1 inh: inactive

Results for O=C1/C(=C\c2ccc(O)c(O)c2)N=C2CCCCCN12 ?
AMA1-RON2 inh: inactive; Pf growth 48h: inactive; Pf growth 96h: inactive; SARS PLP yeast: inactive; HCV inhibitor: inactive; NS1 inh: inactive

How did C=CCc1c(C)nc(SC)nc1Nc1ccc(C)cc1 do in these assays?
AMA1-RON2 inh: inactive; Pf growth 48h: inactive; SARS PLP yeast: inactive; HCV inhibitor: 10µM; NS1 inh: inactive

What do the screens show for `COc1ccc(CN2CCc3ccc(NC(=O)CCc4ccccc4OC)cc3C2)c(O)c1`?
AMA1-RON2 inh: inactive; Pf growth 48h: 2.08µM; Pf growth 96h: inactive; SARS PLP yeast: inactive; HCV inhibitor: 8.91µM; NS1 inh: inactive

What do the screens show for `Cc1ccn2c(CNCC3OCCc4ccccc43)c(C(=O)N3CCCCCC3)nc2c1` (configuration not stated)?
AMA1-RON2 inh: inactive; Pf growth 48h: inconclusive; Pf growth 96h: inactive; SARS PLP yeast: inactive; HCV inhibitor: inactive; NS1 inh: inactive

Results for CC1CCC(=C(C#N)C(=O)Nc2cccc(Cl)c2)CC1 (configuration not stated) ?
AMA1-RON2 inh: inactive; Pf growth 48h: inconclusive; Pf growth 96h: 14.7µM; SARS PLP yeast: inactive; HCV inhibitor: inactive; NS1 inh: inactive

What do the screens show for `CCOC(=O)CNC(=O)CSc1nc(N)cc(N)n1`?
AMA1-RON2 inh: inactive; Pf growth 48h: inactive; Pf growth 96h: 10µM; SARS PLP yeast: inactive; HCV inhibitor: inactive; NS1 inh: inactive

Results for CCOC(=O)Cn1nc(-c2ccccc2)c(-c2ccccc2)nc1=O ?
AMA1-RON2 inh: inactive; Pf growth 48h: inactive; Pf growth 96h: inactive; SARS PLP yeast: inactive; HCV inhibitor: inactive; NS1 inh: inactive

How did COC(=O)C1=C(c2ccc(F)cc2F)C[C@@H]2CC[C@H]1N2C(=O)NCCOc1ccccc1Cl do in these assays?
AMA1-RON2 inh: inactive; Pf growth 48h: inconclusive; Pf growth 96h: 10µM; SARS PLP yeast: inactive; HCV inhibitor: inconclusive

What do the screens show for `CCOC(=O)C1=C(N)n2c(s/c(=C\c3ccco3)c2=O)=C(C(=O)OC(C)C)C1c1ccco1` (configuration not stated)?
AMA1-RON2 inh: inconclusive; Pf growth 48h: 2.9µM; Pf growth 96h: inconclusive; SARS PLP yeast: inactive; HCV inhibitor: inconclusive; NS1 inh: inactive

Results for CN(CC(=O)Nc1ccccc1C(=O)Nc1ccccc1)C1CCCCC1 ?
AMA1-RON2 inh: inactive; SARS PLP yeast: inactive; HCV inhibitor: inconclusive

Results for CCOC(=O)C1C(=O)C=C(c2ccc(C)cc2)CC1c1ccc([N+](=O)[O-])cc1 (configuration not stated) ?
AMA1-RON2 inh: inactive; Pf growth 48h: inconclusive; Pf growth 96h: 9.3µM; SARS PLP yeast: inactive; HCV inhibitor: inconclusive; NS1 inh: inactive

Results for Nc1nc(CCl)nc(Nc2ccc3ccccc3c2)n1 ?
AMA1-RON2 inh: inactive; Pf growth 48h: inconclusive; Pf growth 96h: 13µM; SARS PLP yeast: inactive; HCV inhibitor: 0.89µM; NS1 inh: inactive

How did NS(=O)(=O)c1ccc(N=Nc2c(-c3ccccc3)[nH]n(-c3nc(-c4ccccc4)cs3)c2=O)cc1 do in these assays?
AMA1-RON2 inh: inactive; Pf growth 48h: inactive; Pf growth 96h: inactive; SARS PLP yeast: inactive; HCV inhibitor: 6.31µM; NS1 inh: inactive

Results for CCOC(=O)c1cc2c(=O)n3ccccc3nc2n(CCOC)c1=NC(=O)c1ccncc1 ?
AMA1-RON2 inh: inactive; Pf growth 48h: inactive; Pf growth 96h: inconclusive; SARS PLP yeast: inactive; HCV inhibitor: inactive; NS1 inh: inactive

What do the screens show for `CCN(CC)CCCC(C)Nc1cc(/C=C/c2ccccc2Cl)nc2cc(Cl)ccc12` (configuration not stated)?
Pf growth 48h: 0.48µM; Pf growth 96h: 0.6µM

What do the screens show for `C[C@@H](NC(=O)c1cc2c([nH]c3ccccc32)c(-c2ccccc2)n1)C(=O)O`?
AMA1-RON2 inh: inactive; Pf growth 48h: inactive[0.00184 µM]; Pf growth 96h: inconclusive; SARS PLP yeast: inactive; HCV inhibitor: inactive; NS1 inh: inactive

Results for COc1cc2c(cc1OC)CN(CC(=O)Nc1cccc(C)c1)CC2 ?
AMA1-RON2 inh: inactive; Pf growth 48h: inconclusive; Pf growth 96h: inactive; SARS PLP yeast: inconclusive; HCV inhibitor: inactive; NS1 inh: inactive

How did O=C(NC12CC3CC(CC(C3)C1)C2)C1CCCN1C(=O)Nc1ccccc1 (configuration not stated) do in these assays?
AMA1-RON2 inh: inactive; Pf growth 48h: inactive; Pf growth 96h: inactive; SARS PLP yeast: inactive; HCV inhibitor: inactive; NS1 inh: inactive

Results for Cc1c(C(=O)NCCN2C(=O)S/C(=C\c3cccnc3)C2=O)cccc1[N+](=O)[O-] ?
AMA1-RON2 inh: inactive; Pf growth 48h: 5.22µM; Pf growth 96h: inconclusive; SARS PLP yeast: inactive; HCV inhibitor: inactive; NS1 inh: inactive

What do the screens show for `CC(C)(C)c1ccc(C(=O)N2CCNCC2)cc1`?
AMA1-RON2 inh: inactive; Pf growth 48h: inactive; SARS PLP yeast: inactive; HCV inhibitor: inactive; NS1 inh: inactive

What do the screens show for `CCOc1ccc(OCc2ccc(C(=O)N/N=C(\C)c3ccccn3)cc2)cc1`?
AMA1-RON2 inh: inactive; Pf growth 48h: 0.37µM; Pf growth 96h: 0.37µM; SARS PLP yeast: inactive; HCV inhibitor: inconclusive

How did O=C(c1nc2ccccn2c1CNCCCn1cccn1)N1CCCC1 do in these assays?
AMA1-RON2 inh: inactive; Pf growth 48h: inactive; Pf growth 96h: 13µM; SARS PLP yeast: inactive; HCV inhibitor: inactive; NS1 inh: inactive

What do the screens show for `COC(=O)C1=C(c2ccc(F)cc2F)C[C@@H]2CC[C@H]1N2C(=O)NCCOc1ccc(OC)cc1`?
AMA1-RON2 inh: inactive; Pf growth 48h: 10µM; Pf growth 96h: inactive; SARS PLP yeast: inactive; HCV inhibitor: inactive

Results for Oc1ccc2ccccc2c1C=Nc1ccc(Cl)cn1 ?
AMA1-RON2 inh: inactive; Pf growth 48h: inactive; Pf growth 96h: 13µM; SARS PLP yeast: inactive; HCV inhibitor: inactive; NS1 inh: inactive

How did Cc1ccc(S(=O)(=O)N(C)CC(=O)OCC(=O)c2c(N)n(C)c(=O)n(C)c2=O)cc1 do in these assays?
AMA1-RON2 inh: inactive; Pf growth 48h: inactive; Pf growth 96h: inactive; SARS PLP yeast: inactive; HCV inhibitor: inactive; NS1 inh: inactive

What do the screens show for `Cc1cccc(NC(=S)N2CCOCC2)c1C`?
AMA1-RON2 inh: inactive; Pf growth 48h: inactive; Pf growth 96h: inactive; SARS PLP yeast: inactive; HCV inhibitor: inactive; NS1 inh: inactive

Results for COC(=O)C1[C@@H](OC)C(OC(=O)COc2ccc(OC)cc2)C[C@@H]2CN3CCc4c([nH]c5cc(OC)ccc45)[C@H]3C[C@H]12 (some centres not stated) ?
Pf growth 48h: 8.5µM; Pf growth 96h: 6.7µM

Results for Cc1cccc(NCC(=O)N/N=C\c2ccc[nH]2)c1 ?
AMA1-RON2 inh: inactive; Pf growth 48h: inactive; Pf growth 96h: inactive; SARS PLP yeast: inactive; HCV inhibitor: 8.9µM; NS1 inh: inactive

How did CNc1nc(N)c([N+](=O)[O-])c(NCc2ccccc2)n1 do in these assays?
AMA1-RON2 inh: inactive; Pf growth 48h: inconclusive; Pf growth 96h: inconclusive; SARS PLP yeast: inactive; HCV inhibitor: inactive; NS1 inh: inactive

What do the screens show for `CN1CCN(c2ccc(C(=O)c3ccc(Br)cc3)cc2[N+](=O)[O-])CC1`?
AMA1-RON2 inh: inconclusive; Pf growth 48h: inactive; Pf growth 96h: inactive[5.75 µM]; SARS PLP yeast: inactive; HCV inhibitor: 10µM; NS1 inh: inactive
